The values below come from PubChem BioAssay.

The nature of experiment [1]: P. berghei load reduction in hepatocytes – cell-based, HepG2, luciferase luminescence, HepG2 viability, primary screen (AID 624349; in the data active means parasite load remaining mostly below about 12%, no sharp cut-off; inactive means mostly above about 10%;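 further: 100% = mean of DMSO negative control wells on the same plate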). The note with it: P. berghei liver stage in HepG2, luciferase luminescence, concentration not given here; parasite load remaining: stronger effect = lower value; viability: measured here: HepG2 viability without parasites.
A short description of experiment [2]: Wnt pathway potentiators raising nuclear beta-catenin – imaging, WNT3A-conditioned medium, mouse C2C12, NPC library, primary screen (AID 1117326; in the data active means nuclear beta-catenin stimulation mostly above about 4.2%, no sharp cut-off; inactive means mostly below about 10%). The settings on record: stronger effect = higher value.
The nature of experiment [3]: stimulators of insulin release from INS-1E, primary screen, cell-based, 5 mM glucose, NPC library (AID 1117329;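 active means compound raises insulin release from rat beta cells at 5 mM glucose, no numeric limit stated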). The note with it: rat INS-1E insulin secretion, at 10 µM, stronger effect = higher value.
A short description of experiment [4]: growth inhibition of GSK3B-pretreated HCT116 cells – cell-based, CellTiter-Glo, 0.2 to 20 µM (AID 1117336). The note with it: HCT116 viability after GSK3B inhibitor, at 20 µM, stronger effect = higher value. In general terms: ATP-based viability assays read luminescence as a measure of living cells.
Experiment [5] is described as follows: inhibition of endothelial tube formation, primary screen, imaging, VEGF stimulated, CD31 staining, tube area, NPC library (AID 1117340;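 active means compound that reduces growth-factor-driven endothelial tube area in a mixed cell culture, no cutoff stated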). The note with it: VEGF-stimulated ADSC/ECFC co-culture, at 10 µM, stronger effect = higher value.
Experiment [6] in a line: GLP1 release stimulators, primary, NCI-H716, NPC library (AID 1117341;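 active means compound raises GLP1 secretion from the human gut endocrine cells, with no numeric limit stated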). The settings on record: NCI-H716 cells, at 10 µM, stronger effect = higher value.
Experiment [7] is described as follows: HCT116 colon cancer cell growth inhibition, primary screen, CellTiter-Glo luminescence, NPC library (AID 1117342;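 active means compounds that lower survival of HCT116 colon cancer cells in the luminescence readout, no numeric limit stated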). The settings on record: at 20 µM (top of the series).
Experiment [8] is described as follows: reduced SW480 viability measured with CellTiter-Glo, NPC library, primary (AID 1117343;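 active means compounds that lower viability of the colon cancer cells in the luminescence readout, with no numeric limit stated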). The settings on record: CellTiter-Glo luminescence; at 20 µM (top of the series) unless noted.
Experiment [9] is described as follows: NPC library primary testing for decreased DLD-1 cell viability via CellTiter-Glo (AID 1117346;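 active means compounds that lower survival of DLD-1 colon cancer cells in the luminescence readout, no cutoff given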). The settings on record: DLD-1 viability, CellTiter-Glo luminescence; at 20 µM (top of the series).
Experiment [10] in a line: EMT-state selective cytotoxicity in co-culture – imaging, PC-3E GFP, TEM4-18 mCherry, primary screen (AID 1345086;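 active means compounds killing one labelled cell type while sparing the other, by normalised counts and ratio limits, not self-fluorescent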;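 on all read-outs here: cells exposed to compound for 72 h before imaging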;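 on red/green cell ratio (normalised): normalised mesenchymal count divided by normalised epithelial count so high means epithelial killing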). The settings on record: PC-3E GFP / TEM4-18 mCherry co-culture, imaging cell counts, at 1 µM; for red/green cell ratio (normalised): actives lie on both sides, counts scaled to control wells, 1 = unselective.
Experiment [11] in a line: viability loss with induced miR-34 in A549 – imaging, A549 dox-inducible miR-34, nuclei and caspase counts, primary screen (AID 1347080;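 active means compounds whose cell count with miR-34 switched on is under 0.7 times the count with it off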). The settings on record: A549 miR-34 inducible, Hoechst nuclei count, 48 h.
Experiment [12] concerns the target NAD(+) hydrolase SARM1 (Homo sapiens) (UniProt Q6SZW1). The experiment in a line: blocking NAD cleavage by SARM1 SAM-TIR – cell lysate, NAD-Glo luminescence (AID 1508614;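 active means compound whose remaining NAD level is above about 45 nM, limit read from the data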). The note with it: SAM-TIR HEK293T lysate NADase, at 1 µM, stronger effect = higher value.
Setting [13] is: measured here: epithelial PC-3E GFP cell survival.
Where [14] appears, read: measured here: mesenchymal TEM4-18 mCherry cell survival.
Setting [15] is: stronger effect = lower value, cell number ratio, induced over uninduced.
Setting [16] is: measured here: relative caspase fold change +Dox/-Dox.
[17] abbreviates: measured here: total cells with miR-34 induction, stronger effect = lower value.
The mark [18] stands for this setting: measured here: total cells without miR-34 induction.

Molecules are shown by their SMILES. Active and inactive are the calls of the source.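 How the source made its calls, unless noted: active means compounds lowering colon cancer cell viability after pretreatment blocking the GSK3B kinase; inactive means the rest.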

Sequence of NAD(+) hydrolase SARM1 (Homo sapiens) (Q6SZW1 whole entry, looked up): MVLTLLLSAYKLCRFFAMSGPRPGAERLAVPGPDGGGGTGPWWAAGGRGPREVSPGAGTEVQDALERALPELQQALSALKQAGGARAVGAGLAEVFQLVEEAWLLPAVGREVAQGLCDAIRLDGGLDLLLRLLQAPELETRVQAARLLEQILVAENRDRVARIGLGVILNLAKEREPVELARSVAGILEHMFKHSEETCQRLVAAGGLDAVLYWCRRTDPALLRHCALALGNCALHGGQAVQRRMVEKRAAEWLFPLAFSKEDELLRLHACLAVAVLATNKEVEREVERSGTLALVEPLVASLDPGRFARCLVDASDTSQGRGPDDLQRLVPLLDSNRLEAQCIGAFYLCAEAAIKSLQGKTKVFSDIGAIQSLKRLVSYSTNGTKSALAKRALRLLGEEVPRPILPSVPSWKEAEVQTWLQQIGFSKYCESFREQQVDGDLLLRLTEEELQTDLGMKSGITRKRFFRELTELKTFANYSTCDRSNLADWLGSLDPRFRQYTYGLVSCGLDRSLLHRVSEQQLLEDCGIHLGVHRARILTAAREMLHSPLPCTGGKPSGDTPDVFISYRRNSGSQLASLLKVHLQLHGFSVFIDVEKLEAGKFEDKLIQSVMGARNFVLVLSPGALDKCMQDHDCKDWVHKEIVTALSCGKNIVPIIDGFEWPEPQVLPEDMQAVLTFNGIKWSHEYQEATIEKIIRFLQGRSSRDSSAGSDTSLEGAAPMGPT

Consider `CCOC(=O)c1ccc(O)cc1`, for which, in experiment [1], the parasite load remaining was 75.1% (inactive). Further, in experiment [1], the viability came out at 94.6%. In addition, the nuclear beta-catenin stimulation in experiment [2] (at 10 µM) is -0.6% (inactive); in [2] (stimulation, at 2 µM), 0.9%. The insulin secretion stimulation in experiment [3] is 5.1% (inactive). Moreover, in experiment [4], the viability decrease was 1.8% (inactive). For the same compound, the tube area decrease in experiment [5] was -5% (inactive). In [6], the GLP1 secretion stimulation was 2.1% (inactive). Also, the inhibition of viability in experiment [7] is 4.1% (inactive). For the same compound, the viability decrease (inhibition) was 29.4% (inactive) in [8] and 11.2% (inactive) in experiment [9]. Further, the red/green cell ratio (normalised) in [10] is 0.82 (inactive). For the same compound, the normalised cell number in experiment [10] (setting [13]) came out at 1.05; in [10] (setting [14]), 0.86. In addition, the results for the fold change in experiment [11] (setting [15]) and in experiment [11] (setting [16]) were 0.873 (inactive) and 1.39, respectively. Further, the results for the cell count in [11] (setting [17]) and in experiment [11] (setting [18]) were 10900 and 12500, respectively. The remaining NAD in experiment [12] was 10 nM (inactive).
Consider `O=C(Nc1ccc(C(=O)O)c(O)c1)c1ccccc1`, for which the parasite load remaining in experiment [1] is 47.9% (inactive). Moreover, the viability in experiment [1] worked out at 101%. In addition, the nuclear beta-catenin stimulation in experiment [2] (at 10 µM) is 0.3% (inactive); in [2] (stimulation, at 2 µM), 0.4%. The insulin secretion stimulation in experiment [3] was -1.2% (inactive). Besides, the viability decrease in [4] is 1.7% (inactive). Moreover, in [5], the tube area decrease is 7.2% (inactive). The GLP1 secretion stimulation in experiment [6] is -0.4% (inactive). The inhibition of viability in experiment [7] was -1.1% (inactive). The viability decrease (inhibition) was 74.5% (active) in experiment [8] and 0.8% (inactive) in [9]. For the same compound, the red/green cell ratio (normalised) in experiment [10] was 1.04 (inactive). Besides, the figures for the normalised cell number in [10] (setting [13]) and in [10] (setting [14]) were 0.89 and 0.92, respectively. For the same compound, the fold change in [11] (setting [15]) was 0.856 (inactive); in [11] (setting [16]) it was 5.2. The cell count in [11] (setting [17]) was 11700; in experiment [11] (setting [18]) it was 13700. Besides, the remaining NAD in experiment [12] was 10 nM (inactive).
For the compound `CC(O)Cn1cnc2c1c(=O)n(C)c(=O)n2C` (centres undefined), the parasite load remaining in [1] was 123% (inactive). In experiment [1], the viability amounted to 89%. The nuclear beta-catenin stimulation in [2] (at 10 µM) is 3.9% (inactive); in experiment [2] (stimulation, at 2 µM), 0.4%. Further, in experiment [3], the insulin secretion stimulation is -0.4% (inactive). In experiment [4], the viability decrease was 24.9% (inactive). The tube area decrease in [5] was 7.5% (inactive). Also, the GLP1 secretion stimulation in experiment [6] is 1.8% (inactive). In addition, the inhibition of viability in [7] was 8.77% (inactive). Further, the figures for the viability decrease (inhibition) in experiment [8] and in [9] were 26.1% (inactive) and 6.9% (inactive), respectively. Moreover, in experiment [10], the red/green cell ratio (normalised) is 0.96 (inactive). Besides, the figures for the normalised cell number in experiment [10] (setting [13]) and in experiment [10] (setting [14]) were 1.09 and 1.04, respectively. In addition, the fold change in experiment [11] (setting [15]) was 0.894 (inactive); in [11] (setting [16]), 1.1. For the same compound, the cell count is 7540 in experiment [11] (setting [17]) and 8430 in experiment [11] (setting [18]). For the same compound, the remaining NAD in experiment [12] was 10 nM (inactive).
Turning to `CC(=O)NC(Cc1ccccc1)C(=O)O` (centres undefined), the nuclear beta-catenin stimulation was 1% (inactive) in experiment [2] (at 10 µM) and -0.2% in [2] (stimulation, at 2 µM). Moreover, the insulin secretion stimulation in experiment [3] was -2.3% (inactive). For the same compound, the viability decrease in [4] is -0.2% (inactive). For the same compound, the tube area decrease in [5] is -0.2% (inactive). The GLP1 secretion stimulation in [6] was 2.6% (inactive). In addition, in [7], the inhibition of viability is 3.2% (inactive). Moreover, the viability decrease (inhibition) in experiment [8] is 23.3% (inactive); in experiment [9] it was 8.55% (inactive). Further, in [10], the red/green cell ratio (normalised) was 0.91 (inactive). For the same compound, the normalised cell number was 1.11 in experiment [10] (setting [13]) and 1.01 in experiment [10] (setting [14]). Also, in experiment [12], the remaining NAD was 10 nM (inactive).
As to `O=C1c2ccccc2C(=O)C1c1ccc(Br)cc1`, the parasite load remaining in experiment [1] is 54.8% (inactive). Further, the viability in experiment [1] is 105%. Also, the nuclear beta-catenin stimulation in experiment [2] (at 10 µM) was 2.7% (inactive); in [2] (stimulation, at 2 µM), 1.3%. Further, the insulin secretion stimulation in [3] was 4.3% (inactive). In addition, in experiment [4], the viability decrease was 52.2% (active). The tube area decrease in [5] was 31.1% (inactive). The GLP1 secretion stimulation in experiment [6] is -0.4% (inactive). In experiment [7], the inhibition of viability was 61.7% (active). Moreover, the viability decrease (inhibition) in [8] was 67.2% (active); in experiment [9], 26.1% (inactive). For the same compound, the red/green cell ratio (normalised) in experiment [10] was 0.9 (inactive). In addition, the normalised cell number came to 0.94 in [10] (setting [13]) and 0.85 in experiment [10] (setting [14]). For the same compound, the figures for the fold change in [11] (setting [15]) and in experiment [11] (setting [16]) were 0.831 (inactive) and 3.92, respectively. The cell count was 10800 in experiment [11] (setting [17]) and 13100 in experiment [11] (setting [18]). For the same compound, the remaining NAD in experiment [12] was 10 nM (inactive).

A word on the viability: it is a read-out of living cells in per cent, often relative to untreated cells.
